Pf growth 48h: inhibits P. falciparum growth in the first generation, 48 h; P. falciparum luciferase growth in erythrocytes, 48 h; actives 5.9% (n = 310,000); AID 504832; Potency, µM (series often up to 28.7 µM), actives largely listed as inhibitors
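Growth was read as firefly luciferase luminescence after a 48 h, 37 C, 5% CO2 exposure of compounds to reporter-bearing P. falciparum cultures (0.1% parasitemia, 2% hematocrit final) in Albumax-supplemented RPMI 1640.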
HCMV inh: blocks human cytomegalovirus replication; activity change, negative = inhibition, % at 57.5 µM; actives 4.5% (n = 410,000); AID 1259415; HFF cells, HCMV-luciferase reporter, 72 h; hits give low values; in the data active means activity change below about -60%; inconclusive means no clear call, values can overlap the other calls; inactive means above about -39%
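After 16 h attachment at 37C, HFF cells received test compound and HCMV-luciferase (1 PFU/cell); reporter luminescence read 72 h later, data normalized against buffer-only and known inhibitor Salinomycin.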
HCV inhibitor: blocks hepatitis C virus. Potency, µM (highest dose often 41.8 µM), usual class: inhibitors. AID 651820. actives 3.4% (n = 340,000). Huh7.5.1 HCVcc-Cre infection, luciferase reporter, 44 h
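A cell-based infection assay in which seeded cells (1,000 per well) receive test compound after 4 h, are inoculated with HCVcc-Cre at approximately 0.5 moi, and are incubated 44 h before luminescence detection.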
Pf growth 96h: P. falciparum growth inhibition at 96 hour, primary screen for plastid delayed-death inhibitors; Potency, µM (series often up to 28.7 µM), most hits filed as inhibitors; AID 504834; actives 6.9% (n = 320,000); P. falciparum luciferase reporter growth, 96 h
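P. falciparum expressing integrated firefly luciferase grown in erythrocytes (2% hematocrit, 0.05% parasitemia final) with compounds for 96 hours at 37 C, 5% CO2. Growth inhibition read as loss of luminescence after adding luciferase detection reagent.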
Of the large screens only hits and unclear results are named; the others gave an inactive call. This is a sample that favours compounds with a hit; in the whole collection about 13% have one here. Unless noted, the call rests on the fitted dose curve; in most records, active means well fitted inhibition curve with a large enough effect; inconclusive means small, poorly fitted or top-dose-only effect, or another doubt; inactive means no such curve, though single readings can be large or run the other way.

O=S(=O)(Nc1ccc(O)c2ccccc12)c1cccs1	HCV inhibitor inconclusive
O=C(CSCC(=O)N1CCOCC1)Nc1nc(-c2ccc3c(c2)OCO3)cs1	none (no result: Pf growth 48h)
COc1ccc(CNC(=O)CCC2N=C3c4ccccc4N=C(SCc4ccc(F)cc4)N3C2=O)cc1 (centres undefined)	none (no result: Pf growth 48h, HCV inhibitor, Pf growth 96h)
CCOC(=O)C(C)Sc1nc(-c2cccs2)ccc1C#N (centres undefined)	HCV inhibitor 14µM
CCOC(=O)c1ccc(NC(=O)C2(c3ccc(OC)cc3)CCCC2)cc1	Pf growth 48h 5.9µM, Pf growth 96h inconclusive
NCCCC(N)CC(=O)NC1CNC(=O)C(C2CC(O)N=C(N)N2)NC(=O)/C(=C/NC(N)=O)NC(=O)C(CO)NC(=O)C(CO)NC1=O (centres undefined)	none (no result: HCMV inh, HCV inhibitor)
O=C1C(=O)N(CCS(=O)(=O)c2ccccc2)c2ccc(Cl)cc21	Pf growth 48h inconclusive, Pf growth 96h inconclusive
COCCN(Cc1cn(C)nc1-c1ccc(Oc2ccccc2)cc1)C(C)C	Pf growth 96h inconclusive
Cc1ccccc1NC(=O)c1cccc(S(C)(=O)=O)c1	HCMV inh -102
CC(=O)Nc1ccc(S(=O)(=O)N2CCN(c3nc(NC4CCCC4)c4ccccc4n3)CC2)cc1	Pf growth 48h 2.1µM, HCV inhibitor 7.9µM, Pf growth 96h inconclusive
CCOc1ccccc1CNC(=O)c1ccc(CS(=O)Cc2cccc(Cl)c2)o1 (centres undefined)	none (no result: Pf growth 48h, HCV inhibitor, Pf growth 96h)
O=C(COc1nncc2ccccc12)Nc1ccc(F)c(F)c1	HCMV inh -101, Pf growth 96h inconclusive
COc1ccc(CC(NC(C)=O)C(=O)NC2CCN(c3c(Cc4ccccc4)c(C)nc4ncnn34)CC2)cc1OC (centres undefined)	Pf growth 48h 12µM, Pf growth 96h inconclusive
Cc1cc(OCC(=O)Nc2ccc(N3CCN(C(=O)c4ccco4)CC3)cc2)cc(C)c1Cl	Pf growth 48h 9.3µM, HCV inhibitor inconclusive, Pf growth 96h inconclusive
Cc1ccccc1C1c2[nH]c3ccccc3c2C[C@H]2C(=O)N(c3ccccc3C(=O)NCCN3CCOCC3)C(=O)N12 (some centres undefined)	Pf growth 48h inconclusive, HCV inhibitor inconclusive, Pf growth 96h inconclusive
Oc1c(C(Nc2ccccn2)c2ccccc2F)ccc2cccnc12 (centres undefined)	HCMV inh -95 (no result: Pf growth 48h, HCV inhibitor, Pf growth 96h)
CC(=O)OCC#CCSc1nnc(-c2cccc(Br)c2)o1	none (no result: Pf growth 48h, HCV inhibitor, Pf growth 96h)
CCN1CCc2nc3ccccc3c(C(=O)Nc3ccc(C#N)cc3)c2C1	Pf growth 48h inconclusive, Pf growth 96h 2.6µM
CC(Nc1nc(=S)nc(Nc2ccc(F)cc2)[nH]1)c1ccccc1 (centres undefined)	Pf growth 48h 12µM, HCMV inh inconclusive, Pf growth 96h 10µM
Cc1ccc(C)c(NC(=O)CSc2nnc(CCNC(=O)OC(C)(C)C)o2)c1	none (no result: Pf growth 48h)
Cc1ccc(NC(=O)c2cccc(S(=O)(=O)N(C)c3ccccc3)c2)cc1S(=O)(=O)N1CCOCC1	Pf growth 48h inconclusive, HCMV inh -70, HCV inhibitor 4µM, Pf growth 96h 12µM
Cc1ccc(CNC(=O)CCCn2c(=O)[nH]c3ccc(Br)cc3c2=O)cc1	none (no result: Pf growth 48h, HCV inhibitor, Pf growth 96h)
O=c1[nH]c2ccccc2n1CCCSCCCn1c(=O)[nH]c2ccccc21	Pf growth 48h inconclusive, HCMV inh -65.8, HCV inhibitor inconclusive, Pf growth 96h 9.28µM
O=C(C#Cc1cccc([N+](=O)[O-])c1)c1ccccc1	none (no result: Pf growth 48h, HCMV inh, HCV inhibitor)
C/C=C/Cn1c(SCCCc2ccccc2)nc2c1c(=O)[nH]c(=O)n2C	Pf growth 48h inconclusive, HCV inhibitor inconclusive, Pf growth 96h 0.93µM
Nc1cc[n+](CC(=O)Nc2ccccc2)cc1	Pf growth 48h inconclusive, HCV inhibitor inconclusive
CN(C)c1ccc(NC(=O)CN2CCN(CC(=O)Nc3ccc(Br)cc3)CC2)cc1	none (no result: Pf growth 48h, HCV inhibitor, Pf growth 96h)
OCCC1CN(Cc2cnc(-c3ccc(Cl)cc3)nc2)CCN1C1CCCC1 (centres undefined)	Pf growth 48h inconclusive, HCMV inh inconclusive, HCV inhibitor 7.08µM, Pf growth 96h inconclusive
C=CCn1c(O)c(N=NC(=O)c2ccccc2NS(=O)(=O)c2cccs2)c2ccccc21	Pf growth 48h inconclusive, HCMV inh -95, Pf growth 96h inconclusive
Cc1ccc2c(c1)[C@H]1[C@H](CO2)[C@H](c2ccccc2)[C@]2(C)C(=O)Nc3cc(Cl)ccc3C(=O)N12	Pf growth 48h 8.3µM, HCV inhibitor inconclusive, Pf growth 96h 9.3µM (no result: HCMV inh)
NC(=O)CC(NC(=O)Cc1cccc2ccccc12)c1ccc(NC2CCCCCC2)c([N+](=O)[O-])c1 (centres undefined)	HCV inhibitor inconclusive
CCOc1cc(C(=S)N2CCOCC2)ccc1OC(=O)c1ccccc1	Pf growth 96h inconclusive
O=C(O)CCC(=O)N1N=C(c2c(-c3ccccc3)c3cc(Cl)ccc3[nH]c2=O)CC1c1ccco1 (centres undefined)	Pf growth 48h inconclusive, Pf growth 96h inconclusive
CCOC(=O)c1sc(NC(=O)c2cccc(S(=O)(=O)N3c4ccccc4CC3C)c2)cc1C (centres undefined)	Pf growth 48h 2.9µM, HCV inhibitor 4µM, Pf growth 96h inconclusive
CCn1ncc(CNC(=O)CCCSc2nc(-c3ccco3)cc(C(F)(F)F)n2)c1C	Pf growth 48h 12µM, HCV inhibitor inconclusive, Pf growth 96h inconclusive
COc1ccc(C(=O)OC(C(=O)c2ccccc2)c2ccccc2)cc1 (centres undefined)	Pf growth 48h inconclusive, Pf growth 96h inconclusive
C#CCOCCOCCOCCNc1nc(N2CCN(C(=O)Cn3cc(CCCCN)nn3)CC2)nc(N2CCN(C(=O)[C@H](C(C)C)n3cc(CCO)nn3)CC2)n1	none
COc1ccc(-c2c[n+]3c(n2-c2ccccc2)SCC3)cc1	Pf growth 48h inconclusive, HCMV inh -80, HCV inhibitor inconclusive, Pf growth 96h inconclusive
COc1ccc(-n2cc(CNCCc3ncc(C)[nH]3)c(-c3ccccc3Cl)n2)cc1	Pf growth 96h inconclusive
Cc1ccc(O)c(-c2cc(C(F)(F)C(F)F)nc(-c3ccccc3)n2)c1	Pf growth 48h inconclusive, HCV inhibitor inconclusive, Pf growth 96h 8.3µM
CCOC(=O)c1c(-c2ccc(C)cc2)csc1NC(=O)C1CCCO1 (centres undefined)	Pf growth 48h inconclusive, HCV inhibitor 11µM, Pf growth 96h 9.3µM
O=C1N(Cc2cccnc2)C[C@@H]2C[C@@H](c3ccc(-c4ccccc4)cc3)N3CCC[C@@]123	Pf growth 48h 12µM, HCMV inh inconclusive, HCV inhibitor inconclusive, Pf growth 96h inconclusive
CCc1nn2c(=O)cc(COC(=O)c3cccc(NC(=O)c4ccccc4C)c3)nc2s1	none (no result: Pf growth 48h, HCV inhibitor, Pf growth 96h)
CCOC(=O)C1(CCOc2ccccc2)CCN(Cc2ccc(F)c(OC)c2)CC1	HCV inhibitor inconclusive, Pf growth 96h 15µM
COc1ccc(NC(=O)Nc2ccccc2F)cc1	none (no result: Pf growth 48h)
COc1ccc(C2CC(=O)c3sc(N)nc3C2)cc1 (centres undefined)	Pf growth 48h 2.9µM, Pf growth 96h 2.6µM
CC(C)OC(=O)c1cn(-c2ccccc2)nc1-c1ccco1	Pf growth 48h 10µM, HCV inhibitor inconclusive
NS(=O)(=O)c1ccc(NC(=O)Nc2ccc(S(N)(=O)=O)cc2)cc1	none
CCn1cc(C(=O)N2CCN(c3cccc(Cl)c3)CC2)c(=O)c2cc(S(=O)(=O)N3CCCCC3)ccc21	none (no result: Pf growth 48h, HCV inhibitor, Pf growth 96h)
COc1ccc(C(=O)Nc2ccnn2C2CCN(C(C)CSC)CC2)cc1 (centres undefined)	Pf growth 96h 2.9µM
COc1ccc(CNN2CCCCC2C(=O)Nc2ccc(OC)c(OCC(C)C)c2)cc1OC (centres undefined)	Pf growth 96h 15µM
O=C(NNc1nc(-c2ccccc2)cs1)c1ccccc1	Pf growth 48h inconclusive, HCV inhibitor inconclusive, Pf growth 96h 2.3µM
O=C(c1ccc(Br)cc1)C(CN1CCOCC1)c1ccccc1 (centres undefined)	Pf growth 96h inconclusive
COc1ccc(-c2nn(-c3ccccc3)cc2C(=O)O)cc1	none (no result: Pf growth 48h)
CC1(C)CCC(C)(C)c2cc(NC(=O)c3ccc(C(=O)O)cc3)ccc21	none (no result: HCMV inh, HCV inhibitor)
COC(=O)c1cc2sccc2n1CC(=O)Nc1cccc(SC)c1	Pf growth 96h 3.29µM
O=C(NC1CC1)c1cccc(S(=O)(=O)N2CCOCC2)c1	Pf growth 96h inconclusive
COc1ccc(-c2sc3ccc(N4CCOCC4)cc3c2-c2ccc(OC)c(F)c2)cc1	Pf growth 48h 15µM, Pf growth 96h 6.6µM
CC(=O)N1CCC(=NNc2ccc(S(=O)(=O)N3CCOCC3)cc2[N+](=O)[O-])CC1	HCV inhibitor inconclusive, Pf growth 96h inconclusive

Compound activity from PubChem.
